From PubChem BioAssay (NCI)
Values joined by “and” are separate entries in the source; they are usually repeats but may differ in a detail not shown here. Identical values can stand only once. Compounds without any hit were thinned out: in the full panel of roughly 83,000, 20% have a hit.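 How to read the values: 0–100, growth inhibition (40 = 60% inhibited); 0, no net growth; -100 to 0, cell death (-40 = 40% of starting cells died; -100 = all dead).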 Active and inactive are the calls of the source. The calls were made as follows: active = growth percent below 10; inactive = the rest.

tested on: HL-60(TB) leukemia; assay: NCI-60 one-dose screen, 48 h (100 = growth as untreated, 0 = no growth, -100 = all killed); conditions: 10 µM unless noted

Compound | growth
O=C(CSc1nnc2n1S(=O)(=O)c1ccccc1N2c1ccccc1)Nc1nc2ccc(F)cc2s1 | 106% (inactive)
COc1ccc(-c2csc(NC(=O)c3ccc(Cc4n[nH]c(=O)c5cccnc45)cc3)n2)cc1 | 104% (inactive)
COCCn1c(-c2csc(-c3cn(C)c4ccc(OC)cc34)n2)cc2cccnc21 | 55.8% (inactive)
Oc1ccc(N=Nc2ccc(Br)cc2)c(O)c1 | -21.8% (active)
Nc1c(C(=O)Nc2cccc(Cl)c2Cl)sc2nc3c(cc12)C(=O)CCC3 | 96.6% (inactive)
O=c1[nH]c(=S)[nH]n1C(=S)n1[nH]c(=S)[nH]c1=O | 99.1% (inactive)
CS(=O)(=O)c1cccc(-c2c(-c3cccc(OS(N)(=O)=O)c3)nc3sccn23)c1 | 102% (inactive)
CCOC(=O)Nc1ccc2c(c1)/C(=N\NC(N)=S)c1ccccc1-2 | 55.4% (inactive) and 78.8% (inactive)
COc1cc(/C=C\c2cc(/C=C\c3ccc(O)c(OC)c3)n(C(=O)COc3ccc(Cl)cc3Cl)n2)ccc1O | -18.7% (active)
Cc1ccc(C(C)C)cc1C(=O)C[n+]1ccccc1 | 115% (inactive)
ClCCn1cnc2c(SCc3ccccc3Cl)ncnc21 | 8.38% (active)
CCN1C(=O)N(CC)C2C1NN=c1s/c(=C\c3ccc(Cl)cc3Cl)c(=O)n12 (centres undefined) | -52.1% (active)
CC(=O)N1N=C(c2ccc(Nc3nc(Nc4ccc(Cl)cc4)nc(Nc4ccc(Cl)cc4)n3)cc2)CC1c1ccco1 (centres undefined) | 93.6% (inactive)
N#Cc1c(-c2ccccc2)nc(SCC2CO2)nc1N1CCOCC1 (centres undefined) | 63.7% (inactive)
Cc1cc(OC(=O)c2ccc([N+](=O)[O-])cc2)nc2[nH]c(=O)sc12 | 99.5% (inactive)
Oc1c(CN2CCCCC2)ccc2cccnc12 | 58.3% (inactive) and 18.2% (inactive)
CC(C)(C)c1ccc(OP(=S)(N/N=C/c2ccccc2O)Oc2ccc(C(C)(C)C)cc2)cc1 | 77.8% (inactive)
Cc1ccc(NC(=O)c2ccc(CN3CC[C@H](N(C)C)C3)c(C(F)(F)F)c2)cc1Nc1nccc(-c2cncnc2)n1 | -51.3% (active)
CCc1ccc(C(=O)/C=C/C23c4ccccc4C(c4ccccc42)C2C(=O)NC(=O)C23)cc1 (centres undefined) | -12.3% (active)
Nc1c(O)c(S(=O)(=O)O)c(O)c2c1C(=O)c1ccccc1C2=O | -8.61% (active)

Compound | growth
C=Cc1cc[n+](CCCCCCCCCCCC)cc1 | 80% (inactive)
COc1ccc(CCNC(=S)NN)cc1OC | 92.1% (inactive)
CC(=O)[C@H]1CC[C@H]2[C@@H]3C[C@H](C)C4=CC(=O)CC[C@]4(C)[C@H]3C(=O)C[C@]12C | 79.7% (inactive)
Cc1cc(C)c(N2C(=O)CC(Sc3ccccc3N)C2=O)c(C)c1 (centres undefined) | 68.8% (inactive)
Cc1nn(-c2ccccc2)c(Oc2ccc(Cl)cc2)c1/C=N\N=c1/sc2ccccc2n1C | 78% (inactive)
CNC(=O)CN1CCC(Oc2cc3c(Nc4cccc(Cl)c4F)ncnc3cc2OC)CC1 | 86.9% (inactive)
COC(=O)/C=C/c1cc(O)c2c(c1)C(C(=O)OC)C(c1ccc(O)c(O)c1)O2 (centres undefined) | -10.5% (active) and -0.307% (active)
CCC(C)NC(=O)c1ccccc1C (centres undefined) | 111% (inactive)
CCN(CC)CCCCCCNc1cc(OC)cc2cccnc12 | -57.3% (active)
O=C(/C=C/c1cc2ccccc2[nH]c1=O)/C=C/c1cc2ccccc2[nH]c1=O | 24.7% (inactive)
COc1cccc(-c2nn(-c3ccccc3)cc2-c2ccnc(NCCNC(=O)Nc3cccc(C(F)(F)F)c3)c2)c1 | 2.15% (active)
CC(=O)N1C(=S)NC(=O)C1Cn1c(-c2ccccc2)nc2ccccc21 (centres undefined) | 98.9% (inactive)
COc1ccc(/C(C#N)=C/c2ccccn2)cc1 | 91.8% (inactive) and 78.1% (inactive)
COc1ccc2nc(NC(=O)CSc3nnc4n3S(=O)(=O)c3ccccc3N4C)sc2c1 | 53.8% (inactive)
N#CC1=C(N)Oc2c(ccc3ccccc23)C1c1ccc([N+](=O)[O-])cc1 (centres undefined) | 69.9% (inactive)
O=C(COc1cccc(/C=C2\COc3ccc(Cl)cc3C2=O)c1)c1ccc(Cl)cc1 | 52.7% (inactive)
CC(C)(C#N)c1cc(F)cc(C(=O)Nc2cc(Nc3ncccc3-c3ncnc4nc[nH]c34)ccc2F)c1 | 13.9% (inactive)
COC(=O)c1ccccc1Cl | 97.3% (inactive)
CS(=O)(=O)Nc1cccc(C(=O)NCc2ccc(N3CCOCC3)cc2)c1 | 91.9% (inactive)
